PubChem BioAssay AID1159580 (chemical genetic matrix, 2015)
Where “and” joins values, the source holds several entries; their conditions need not be identical. Equal entries are not always repeated. In all, about 5,500 compounds went through this assay and about 2,000 (36%) were called active. About 18% were inconclusive and are not listed. Cut-off read from the data, not from the text of the source: active = normalized growth mostly below about 0.91 (no sharp cut-off); inconclusive = no clear call, values can overlap the other calls; inactive = mostly above about 0.92. The list shows a part of the results.

Experiment: chemical genetic growth profiling, strain panel (AID 1159580);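 note: tested at 20 µM; growth read once vehicle control cultures reached saturation at 30 °C; 1 = growth at the plate median or of vehicle wells; lower values mean less growth of the strain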
Conditions: S. cerevisiae deletion strains, growth OD

Measured: normalized growth

C[C@@H]1CC[C@@]2(NC1)O[C@H]1C[C@H]3C4CC=C5C[C@@H](O)CC[C@]5(C)C4CC[C@]3(C)C1[C@@H]2C (some centres not stated)
inactive: locus YGL167C, strain pmr1, stronger effect = lower value 0.956 | locus YHR079C, strain IRE1, stronger effect = lower value 1.03 | locus YJR066W, strain TOR1, stronger effect = lower value 0.985 | locus YKL068W, stronger effect = lower value 1.01 | locus YKL085W, strain MDH1 (second series), stronger effect = lower value 0.942 | locus YKL085W, strain MDH1, stronger effect = lower value 0.942 | locus YLR113W, strain HOG1, stronger effect = lower value 1.04 | locus YNL183C, strain NPR1, stronger effect = lower value 0.989 | locus YOL012C, strain htz1 0.198 | locus YOR231W, strain MKK1, stronger effect = lower value 1.03 | locus YPL256C, strain CLN2, stronger effect = lower value 1.07 | locus YPR141C, strain kar3, stronger effect = lower value 1.06
0.0614 (active) and 1.03 (inactive): locus YJL095W, strain BCK1, stronger effect = lower value
0.0512 (active) and 1.05 (inactive): locus YHR030C, strain SLT2, stronger effect = lower value
active: locus YAL021C, strain ccr4, stronger effect = lower value 0.0884 | locus YAL026C, strain drs2, stronger effect = lower value 0.0686 | locus YAL030W, strain snc1, stronger effect = lower value 0.0727 | locus YBL061C, strain skt5, stronger effect = lower value 0.246 | locus YBR009C, strain hhf1, stronger effect = lower value 0.0752 | locus YBR021W, strain FUR4, stronger effect = lower value 0.566 | locus YBR023C, strain chs3, stronger effect = lower value 0.189 | locus YBR171W, strain sec66, stronger effect = lower value 0.0867 | locus YBR229C, strain ROT2, stronger effect = lower value 0.132 | locus YBR231C, strain swc5, stronger effect = lower value 0.147 | locus YBR279W, strain paf1, stronger effect = lower value 0.431 | locus YCL011C, strain gbp2, stronger effect = lower value 0.0674 | locus YCL016C, strain dcc1, stronger effect = lower value 0.155 | locus YCL029C, strain bik1, stronger effect = lower value 0.0831 | locus YCL061C, strain MRC1, stronger effect = lower value 0.0777 | locus YCL069W, strain vba3, stronger effect = lower value 0.067 | locus YCR088W, strain abp1, stronger effect = lower value 0.0699 | locus YDL005C, strain med2, stronger effect = lower value 0.0923 | locus YDL035C, strain GPR1, stronger effect = lower value 0.086 | locus YDL040C, strain nat1, stronger effect = lower value 0.495 | locus YDL074C, strain BRE1, stronger effect = lower value 0.188 | locus YDL101C, strain DUN1, stronger effect = lower value 0.0946 | locus YDL134C, strain PPH21, stronger effect = lower value 0.0628 | locus YDL185W, strain tfp1, stronger effect = lower value 0.673 | locus YDL192W, strain arf1, stronger effect = lower value 0.123 | locus YDR001C, strain nth1, stronger effect = lower value 0.0751 | locus YDR069C, strain doa4, stronger effect = lower value 0.255 | locus YDR101C, strain arx1, stronger effect = lower value 0.132 | locus YDR137W, strain rgp1, stronger effect = lower value 0.644 | locus YDR159W, strain sac3, stronger effect = lower value 0.155 | locus YDR162C, strain NBP2, stronger effect = lower value 0.0581 | locus YDR195W, strain ref2 0.153 | locus YDR297W, strain sur2, stronger effect = lower value 0.0933 | locus YDR318W, strain mcm21, stronger effect = lower value 0.0863 | locus YDR334W, strain swr1, stronger effect = lower value 0.075 | locus YDR335W, strain msn5, stronger effect = lower value 0.0693 | locus YDR388W, stronger effect = lower value 0.0688 | locus YDR392W, strain spt3, stronger effect = lower value 0.0901 | locus YDR502C, strain sam2, stronger effect = lower value 0.0995 | locus YEL003W, strain gim4, stronger effect = lower value 0.0687 | locus YEL037C, strain rad23, stronger effect = lower value 0.0666 | locus YEL061C, strain CIN8 (second series), stronger effect = lower value 0.0639 | locus YER015W, strain faa2, stronger effect = lower value 0.0893 | locus YER016W, strain bim1, stronger effect = lower value 0.306 | locus YER110C, stronger effect = lower value 0.116 | locus YER111C, strain swi4, stronger effect = lower value 0.0797 | locus YER155C, strain BEM2 (second series), stronger effect = lower value 0.106 | locus YER155C, strain BEM2, stronger effect = lower value 0.0845 | locus YER167W, strain BCK2, stronger effect = lower value 0.0646 | locus YFR010W, strain ubp6, stronger effect = lower value 0.0951 | locus YGL078C, strain dbp3, stronger effect = lower value 0.898 | locus YGL086W, strain mad1, stronger effect = lower value 0.0765 | locus YGL173C, strain kem1, stronger effect = lower value 0.474 | locus YGL227W, strain vid30, stronger effect = lower value 0.0779 | locus YGL240W, strain doc1, stronger effect = lower value 0.262 | locus YGL248W, strain PDE1, stronger effect = lower value 0.0583 | locus YGL253W, strain hxk2, stronger effect = lower value 0.0617 | locus YGR135W, strain pre9, stronger effect = lower value 0.0806 | locus YGR252W, strain gcn5, stronger effect = lower value 0.254 | locus YHR013C, strain ard1, stronger effect = lower value 0.131 | locus YHR027C, strain rpn1, stronger effect = lower value 0.157 | locus YHR079C, strain IRE1 (second series), stronger effect = lower value 0.107 | locus YHR094C, strain hxt1, stronger effect = lower value 0.0989 | locus YHR129C, strain ARP1, stronger effect = lower value 0.0688 | locus YHR142W, strain chs7, stronger effect = lower value 0.0769 | locus YHR200W, strain rpn10, stronger effect = lower value 0.103 | locus YIL066C, strain RNR3, stronger effect = lower value 0.0582 | locus YIL073C, strain SPO22, stronger effect = lower value 0.144 | locus YIL125W, strain kgd1, stronger effect = lower value 0.886 | locus YIR030C, strain dcg1, stronger effect = lower value 0.0978 | locus YJL092W, strain hpr5, stronger effect = lower value 0.0727 | locus YJL095W, strain BCK1 (second series), stronger effect = lower value 0.0644 | locus YJL115W, strain asf1, stronger effect = lower value 0.0841 | locus YJL129C, strain trk1, stronger effect = lower value 0.0945 | locus YJL134W, strain LCB3, stronger effect = lower value 0.0822 | locus YJL154C, strain vps35, stronger effect = lower value 0.0818 | locus YJL164C, strain tpk1, stronger effect = lower value 0.0731 | locus YJL166W, strain qcr8, stronger effect = lower value 0.0704 | locus YJL168C, strain set2, stronger effect = lower value 0.121 | locus YJL187C, strain SWE1 (second series), stronger effect = lower value 0.103 | locus YJR075W, strain HOC1, stronger effect = lower value 0.119 | locus YKL009W, strain mrt4, stronger effect = lower value 0.807 | locus YKL160W, strain elf1, stronger effect = lower value 0.12 | locus YKR001C, strain vps1, stronger effect = lower value 0.0859 | locus YKR026C, strain gcn3, stronger effect = lower value 0.0875 | locus YKR091W, strain srl3, stronger effect = lower value 0.109 | locus YLL001W, strain dnm1, stronger effect = lower value 0.074 | locus YLL026W, stronger effect = lower value 0.0713 | locus YLL041C, strain sdh2, stronger effect = lower value 0.075 | locus YLR027C, strain aat2, stronger effect = lower value 0.0705 | locus YLR039C, strain RIC1, stronger effect = lower value 0.33 | locus YLR058C, strain SHM2, stronger effect = lower value 0.0802 | locus YLR102C, strain apc9, stronger effect = lower value 0.088 | locus YLR221C, strain rsa3, stronger effect = lower value 0.0678 | locus YLR258W, strain gsy2, stronger effect = lower value 0.0842 | locus YLR262C, strain YPT6 (second series), stronger effect = lower value 0.341 | locus YLR268W, strain sec22, stronger effect = lower value 0.0987 | locus YLR320W, strain mms22, stronger effect = lower value 0.091 | locus YLR342W, strain FKS1 (second series), stronger effect = lower value 0.0987 | locus YLR342W, strain FKS1, stronger effect = lower value 0.0952 | locus YLR357W, strain rsc2, stronger effect = lower value 0.172 | locus YLR370C, strain arc18, stronger effect = lower value 0.066 | locus YLR371W, strain rom2, stronger effect = lower value 0.0867 | locus YLR384C, strain iki3, stronger effect = lower value 0.702 | locus YLR418C, strain cdc73, stronger effect = lower value 0.127 | locus YML016C, strain PPZ1, stronger effect = lower value 0.0701 | locus YML032C, strain rad52, stronger effect = lower value 0.112 | locus YML120C, strain ndi1, stronger effect = lower value 0.0773 | locus YML124C, strain tub3, stronger effect = lower value 0.0964 | locus YMR058W, strain fet3, stronger effect = lower value 0.0836 | locus YMR078C, strain ctf18, stronger effect = lower value 0.0876 | locus YMR125W, strain sto1, stronger effect = lower value 0.089 | locus YMR129W, stronger effect = lower value 0.0739 | locus YMR205C, strain PFK2, stronger effect = lower value 0.15 | locus YMR223W, strain ubp8, stronger effect = lower value 0.0986 | locus YMR231W, strain pep5, stronger effect = lower value 0.319 | locus YMR307W, strain GAS1, stronger effect = lower value 0.145 | locus YNL067W, strain RPL9B, stronger effect = lower value 0.132 | locus YNL071W, strain lat1, stronger effect = lower value 0.0643 | locus YNL209W, strain ssb2, stronger effect = lower value 0.19 | locus YNL233W, strain BNI4, stronger effect = lower value 0.0774 | locus YNL248C, strain rpa49, stronger effect = lower value 0.079 | locus YNL250W, strain rad50, stronger effect = lower value 0.889 | locus YNL271C, strain bni1, stronger effect = lower value 0.848 | locus YNL298W, strain CLA4, stronger effect = lower value 0.767 | locus YNL307C, strain MCK1, stronger effect = lower value 0.0706 | locus YNL322C, strain KRE1 (second series), stronger effect = lower value 0.0978 | locus YNR049C, strain mso1, stronger effect = lower value 0.0668 | locus YNR052C, strain pop2, stronger effect = lower value 0.282 | locus YOL147C, strain pex11, stronger effect = lower value 0.0757 | locus YOR001W, strain rrp6, stronger effect = lower value 0.083 | locus YOR061W, strain CKA2, stronger effect = lower value 0.0862 | locus YOR069W, strain VPS5, stronger effect = lower value 0.104 | locus YOR070C, strain gyp1, stronger effect = lower value 0.151 | locus YOR080W, strain dia2, stronger effect = lower value 0.277 | locus YOR083W, strain WHI5, stronger effect = lower value 0.134 | locus YOR106W, strain vam3, stronger effect = lower value 0.0987 | locus YOR136W, strain idh2, stronger effect = lower value 0.108 | locus YOR144C, strain elg1, stronger effect = lower value 0.0812 | locus YOR184W, strain ser1, stronger effect = lower value 0.0846 | locus YOR265W, strain rbl2, stronger effect = lower value 0.0812 | locus YOR270C, strain vph1, stronger effect = lower value 0.0993 | locus YOR290C, strain snf2, stronger effect = lower value 0.074 | locus YOR316C, strain cot1, stronger effect = lower value 0.0883 | locus YPL051W, strain arl3, stronger effect = lower value 0.436 | locus YPL055C, strain LGE1, stronger effect = lower value 0.137 | locus YPL078C, strain atp4, stronger effect = lower value 0.0699 | locus YPL106C, strain sse1, stronger effect = lower value 0.154 | locus YPL240C, strain hsp82, stronger effect = lower value 0.0838 | locus YPR119W, strain clb2, stronger effect = lower value 0.0943 | locus YPR163C, strain tif3, stronger effect = lower value 0.0947 | locus YPR167C, strain met16, stronger effect = lower value 0.0878 | strain wtn01, stronger effect = lower value 0.0815
